This note sets out measurements from PubChem BioAssay (EPA / NIEHS).

Read-out in assay [1]: TIMP metallopeptidase inhibitor 1 (TIMP1), TIMP1 (gene 7076)
Put plainly: BSK_hDFCGF_TIMP1: BioMAP Diversity Plus: hDFCGF Assay for TIMP metallopeptidase inhibitor 1 (TIMP1) Biomarker Activity (AID 2283062). Conditions: primary human foreskin fibroblasts; actives raise or lower the signal. A digest of the protocol:
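Bidirectional curve fitting against DMSO baseline yielded this endpoint, based on ELISA detection of TIMP-1 in primary human foreskin fibroblasts exposed to compound for 24 h.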

Read-out in assay [2]: Monokine induced gamma interferon (MIG), CXCL9 (gene 4283)
The experiment in a line: BSK_hDFCGF_MIG: BioMAP Diversity Plus: hDFCGF Assay for Monokine induced gamma interferon (MIG) Biomarker Activity (AID 2283063). Conditions: primary human foreskin fibroblasts; actives raise or lower the signal. A digest of the protocol:
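Endpoint derived by bidirectional fitting relative to DMSO; MIG quantified via ELISA in primary human foreskin fibroblasts harvested 24 h after dosing.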

Read-out in assay [3]: Plasminogen activator inhibitor-1 (PAI1), SERPINE1 (gene 5054)
The experiment in a line: BSK_hDFCGF_PAI1: BioMAP Diversity Plus: hDFCGF Assay for Plasminogen activator inhibitor-1 (PAI1) Biomarker Activity (AID 2283066). Particulars: primary human foreskin fibroblasts; actives raise or lower the signal. An outline of the steps:
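PAI-1 levels, determined by ELISA, served as the endpoint in human foreskin fibroblast cultures exposed to compound for 24 h, with DMSO as baseline.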

Read-out in assay [4]: Intercellular Adhesion Molecule 1 (ICAM1), ICAM1 (gene 3383)
Put plainly: BSK_KF3CT_ICAM1: BioMAP Diversity Plus: KF3CT Assay for Intercellular Adhesion Molecule 1 (ICAM1) Biomarker Activity (AID 2283067). Particulars: primary human keratinocytes with fibroblasts; actives raise or lower the signal. An outline of the steps:
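Bidirectional curve fitting against a DMSO baseline was applied to ICAM-1 ELISA signal from primary human skin co-cultures harvested 24 h after treatment, with SRB staining of parallel wells for overt cytotoxicity.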

Read-out in assay [5]: Interferon-gamma inducible Protein 10 (IP10), CXCL10 (gene 3627)
The experiment in a line: BSK_KF3CT_IP10: BioMAP Diversity Plus: KF3CT Assay for Interferon-gamma inducible Protein 10 (IP10) Biomarker Activity (AID 2283068). Conditions: primary human keratinocytes with fibroblasts; actives raise or lower the signal. An outline of the steps: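 ELISA read-out of IP-10 after 24 h chemical dosing of human skin primary co-culture (keratinocytes, foreskin fibroblasts). Gain or loss of signal relative to DMSO, bidirectional curve fit.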

Assay [6] in a line: BSK_KF3CT_SRB: Viability Assessment in the BioMAP Diversity Plus: KF3CT Assay (AID 2283069).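 Also: total protein by sulforhodamine B staining as a cytotoxicity measure; read 24 h after compound addition; fitted for both signal gain and loss against DMSO baseline.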 Conditions: primary human keratinocytes with fibroblasts. A digest of the protocol: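 Human keratinocyte and foreskin fibroblast co-culture exposed to chemical for 24 h. Total protein measured in parallel cultures by 0.1% sulforhodamine B staining after 10% TCA fixation, read at 560 nm; bidirectional fit relative to DMSO.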

Read-out in assay [7]: Interleukin-1 alpha (IL1a), IL1A (gene 3552)
The experiment in a line: BSK_KF3CT_IL1a: BioMAP Diversity Plus: KF3CT Assay for Interleukin-1 alpha (IL1a) Biomarker Activity (AID 2283070). Conditions: primary human keratinocytes with fibroblasts; actives raise or lower the signal. An outline of the steps: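 Primary human keratinocyte plus foreskin fibroblast co-culture, dosed and measured at 24 h in 96-well plates. IL-1a level quantified by ELISA; bidirectional fit relative to DMSO.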

Read-out in assay [8]: TIMP metallopeptidase inhibitor 2 (TIMP2), TIMP2 (gene 7077)
Put plainly: BSK_KF3CT_TIMP2: BioMAP Diversity Plus: KF3CT Assay for TIMP metallopeptidase inhibitor 2 (TIMP2) Biomarker Activity (AID 2283071). Conditions: primary human keratinocytes with fibroblasts; actives raise or lower the signal. A digest of the protocol:
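Keratinocyte–fibroblast co-culture, 24 h exposure; TIMP-2 ELISA, DMSO-normalised bidirectional fit. Parallel SRB (0.1%, TCA-fixed, 560 nm) total-protein staining gauges cytotoxicity.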

For orientation: AC50 means the midpoint of the concentration-response curve, whichever way the signal moves.

The source made the active and inactive calls. The calls were made as follows: active = hit-call score of the fitted dose curve at least 0.9, where 1 is the maximum; inactive = score below 0.9.

`Clc1cc(Cl)c(-c2c(Cl)c(Cl)cc(Cl)c2Cl)cc1Cl`: the AC50 was 10 µM (active) in assay [1]; 2.94 µM (active) in assay [3]; 15.5 µM (active) in assay [5]; 13.7 µM (active) in assay [6]; 2.95 µM (active) in assay [7]; 6.63 µM (active) in assay [8]. Besides, the result in assay [2] and in assay [4] was inactive.

As to `CCN(CC)C(=O)N(CC)CC`, the outcome in assay [1], in assay [2], in assay [3], in assay [4], in assay [5] and in assay [6] was inactive. Besides, the result in assay [7] and in assay [8] was inactive.

As for `CCCCOC(=O)CCCCCCCC(=O)OCCCC`, the outcome in assay [1], in assay [2], in assay [3], in assay [4], in assay [5] and in assay [6] was inactive. The outcome in assay [7] and in assay [8] was inactive.

On to `CC(C)(N=C=O)c1cccc(C(C)(C)N=C=O)c1`, for which the outcome in assay [1], in assay [2], in assay [3], in assay [4], in assay [5] and in assay [6] was inactive. For the same molecule, the outcome in assay [7] and in assay [8] was inactive.

Regarding `COc1cc(Cl)c(OC)cc1N`, the result in assay [1], in assay [2], in assay [3], in assay [4], in assay [5] and in assay [6] was inactive. Besides, the outcome in assay [7] and in assay [8] was inactive.

Turning to `CN(c1nccc(=O)[nH]1)C1CCN(c2nc3ccccc3n2Cc2ccc(F)cc2)CC1`, the outcome in assay [1], in assay [2], in assay [3], in assay [4], in assay [5] and in assay [6] was inactive. Further, the outcome in assay [7] and in assay [8] was inactive.

Consider `COc1ccc(CCN2CCC(Nc3nc4ccccc4n3Cc3ccc(F)cc3)CC2)cc1`, for which the AC50 in assay [1] was 6.47 µM (active); in assay [3] it was 7.58 µM (active). Moreover, the result in assay [2], in assay [4], in assay [5], in assay [6], in assay [7] and in assay [8] was inactive.
